Results on 108 sequences are retold here after PubChem BioAssay AID1508600 (Functional Genomics Laboratory (NCATS/FGL), 2020).

The campaign covered roughly 53,000 sequences. About 3,700 (7%) were called active.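 Rule for the calls: active = gene knockdowns whose robust z-score for IL-1 alpha signal is at least 2 or at most -2, so actives lie on both sides; inactive = the rest.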 This excerpt belongs to a sample that is enriched for actives.

The experiment is described as follows: Components of the Cytosolic LPS Sensing Pathway: Gene Identification via Genome-wide siRNA Screen.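 Note: robust z of the log signal after scaling to non-targeting control siRNA wells of the plate.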 The conditions noted are these: RAW264.7 macrophages, IL-1a HTRF, actives lie on both sides, screened at 100 nM (by protocol), cells primed 5 h with Pam3CSK4 first. A digest of the protocol: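 Knockdown: 100 nM siRNA, 48h, RAW264.7. Stimulation: Pam3CSK4 5 h, then LipidA via TransIT-TKO 24 h. Output: supernatant IL-1a HTRF, negative-control-normalized, log robust z-score; viability by CellTiter-Glo.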
Consider GGUGAAAUCCAGGAGUUUUTT against Rnd3, for which the z-score is 2.02 (active). For the sequence CCUACGACCUGAAGAUAGCTT against Dscc1, the z-score was -0.124 (inactive). Regarding GGUUCAAGGUGAAGACUCCTT against Reg3b, the z-score is 0.793 (inactive). With GGAGAAUUACGGUGCCAACTT against Ncoa3 the figure was -0.354 (inactive); with GCCAUAAAACAGAAUCUCATT against Tmco5b, -0.309 (inactive). GGAAAAAAAGGUAGCUGGATT against Tspyl4: the z-score is 2.82 (active). As for CGCAUUACAUUAGCCAAAATT against Ttc28, the z-score was 1.21 (inactive). With GGCUGAAAAUGGGAAGCUUTT against Gm5069, the z-score was 0.0536 (inactive). GGAUCAGCAACAGUCUCCATT against 1700029M20Rik: the z-score was -2.01 (active).

As for CCCUUGCUAGUCCUUCUAUTT against Bora, the z-score is -0.65 (inactive).

Turning to GCAAGAUCCGUACAUAGCATT against Wdr48, the z-score is -1.43 (inactive). As to GGCUGUUCCAGAGAUUGUGTT against Mela, the z-score was -0.29 (inactive). As to GGACGAUUCUUUUCUCCAGTT against Surf1, the z-score is -2.07 (active). The result for GGAGGAACCCUCAUUUUAGTT against Prxl2c reads -0.897 (inactive); that for GGGAAAAAGAGCUUUUAGCTT against Helt, -0.552 (inactive). With GUUACAGUAUUCUAUGGGATT against Olfr1080, the z-score was 0.508 (inactive).

With CCUUCCAUGGUGAGGAUAATT against Stim1, the z-score is -2 (active). For GGAGUAGCUGAAUCUGAAGTT against Atp5e, the z-score is 1.57 (inactive). For the sequence CCUUGGGAAUUACCCAGAGTT against Cage1, the z-score was -0.565 (inactive). For GGCCCAGGAUAUUUUAGUUTT against Atg9b, the z-score is -0.553 (inactive). With GGCCACUGAUCAACUAAAGTT against Zfp110 the figure was 2.27 (active). Turning to CCGAGGACUAUUUGAAACGTT against Mrtfa, the z-score was -1.46 (inactive). With GCCAGUCAUUAUAGUUAACTT against Slc47a1 the figure was 1.57 (inactive). On to GGAAAAAAGCCUCAUCGGATT against Wdr63, for which the z-score is 0.676 (inactive). The result for GGAAUUCAGUGAAUGUCAUTT against Gapvd1 reads -2.28 (active). For the sequence GGAAAUCGUGCGUGGCUACTT against Phpt1, the z-score was 1.57 (inactive). On to CCUAAUAAGCCAUAUGCAUTT against Alkbh8, for which the z-score was -0.449 (inactive). With GCACUUGCUUCAAGUAAUATT against Ankrd52 the figure was -0.0516 (inactive); with GGUUCUUAAUGCAUUCCCGTT against Cyp2d9, -0.786 (inactive); with GCGACUGACCUUCAAACUGTT against Piwil4, 0.193 (inactive). GACAGAGGAAUUUGUCUCCTT against Olfr1120: the z-score is 2.1 (active). GCAAGAAUCAUCCGGUUACTT against Ttc39b: the z-score was 1.36 (inactive). GGGUGAAAGCUGACUUUAATT against Rnh1: the z-score is -1.57 (inactive).

In the case of GCACCUUCAGCUAUCUAACTT against Nepn, the z-score is 0.478 (inactive). With GGCUUGUCGUCCUGGUGUATT against Rprd2 the figure was 0.219 (inactive); with GGAAGAAUCGUUUAUGACATT against Ppp4r2, 0.73 (inactive); with GCAACUCAGCUGUUGUGAGTT against Ifitm2, 2.99 (active).

For the sequence GGAGCAAGUGAUGAUGACCTT against Pkp1, the z-score is -0.263 (inactive). As to GGACCUCAACAUCCAGAGATT against Sema6b, the z-score was -0.217 (inactive). As for GACCAAAGCACUGACUAUGTT against Lyz2, the z-score was -0.184 (inactive). In the case of GGAGAGCCUUAUUCAUCGCTT against H2-DMb2, the z-score is -0.0566 (inactive). In the case of GGUUUGUUUGUUUUUUGGUTT against Ajuba, the z-score is 2.96 (active). The result for GGGAAGAAGAAAAAGAUGATT against Peak1 reads -0.506 (inactive); that for GGCCACAGGAAGUCAGUUATT against Gsk3b, -1.23 (inactive); that for CCAACAAAAACGUACUUUGTT against 9530091C08Rik, 1.24 (inactive).

Take GGAGUUCAACUAGAUGUGGTT against Bcl2l13: the z-score was -1.2 (inactive).

On to GGCUUUCUUCAACCUGAGUTT against Duoxa1, for which the z-score was -2.43 (active). Turning to GGGCUUGAAAUUGAAAUGUTT against Ccl9, the z-score is -1.09 (inactive). On to GGACUCCCUGGAUUUCAGATT against Rapgef3, for which the z-score was -1.34 (inactive). Consider GGUCCGGUCUCAGACUUCATT against Ift27, for which the z-score was 1.16 (inactive). With GGAGUGUUUUACCUCUUUCTT against Nudt13 the figure was 0.911 (inactive); with GGAAUUAUGAUGUAGACAGTT against Garre1, 0.662 (inactive); with GCUUGAUGACUCUAAACCUTT against Runx2, 1.29 (inactive). As for GGAUCUCUUUGUUAAUGGUTT against Mall, the z-score is 0.715 (inactive). Consider GGGUUUCUGUUAAUCCACATT against H3c8, for which the z-score is -1.38 (inactive). With GGAUGAAAGAAAAGAAACUTT against Hoxd11 the figure was -0.335 (inactive); with “GGAUAUGCACUGUUUUCAATT against Nudt16”, 2.28 (active); with GGAUGUCUACUGGAAUGUUTT against Pigv, -1.16 (inactive). For the sequence GCGACACAUUCGAUCUCAGTT against Mecom, the z-score was 4.11 (active). As for GGGUGUGCAUUUGUACUACTT against Smad9, the z-score was 1.21 (inactive). On to GGAUUCAAACAAUGAGCUCTT against Fam126b, for which the z-score is 0.9 (inactive). In the case of GGUUGUGUUUACCAUGAAGTT against Rps6ka6, the z-score is 0.684 (inactive). As to GGAAAGACCUAAGCAAUUATT against Klhl28, the z-score is -0.287 (inactive). For the sequence GGAAAUAUCUCUGGUAAUATT against Reln, the z-score was -2.17 (active). With GCCUUAACUAUGUUGUCUATT against Mgst1, the z-score was 0.893 (inactive).

With GGAGAAAGCAAGGAUAAUCTT against Rgs20, the z-score was 0.562 (inactive). Consider GGAUACAAGCCUUUUAACCTT against Sri, for which the z-score was -0.0625 (inactive).

Consider GCUGCUCAAACAUAAUGAATT against Osbpl2, for which the z-score was -0.419 (inactive).

As to GGUCUCCCUUCAGUAUGAGTT against Cela3b, the z-score was -0.602 (inactive). As for GGCAAAAUAGAGAAAUACATT against Lima1, the z-score is 2.37 (active). With GCGUAAAUCUCCACACUACTT against Vmn1r54 the figure was -1.57 (inactive); with GGGUCAUCCACUUUGUCAGTT against Fam177a, -0.584 (inactive); with GGCACAAGUCCAUGUUGUUTT against Emg1, -0.161 (inactive).

Regarding GGAGCAAGUAUUUACAUUGTT against Psmd10, the z-score was 1.55 (inactive). For the sequence GGAUAAUGGAGCAAAUUGCTT against Slc22a1, the z-score is -0.522 (inactive). Turning to GGUAGACCUAGAACAGCACTT against Ttyh2, the z-score is -0.495 (inactive). In the case of GCGAGAGUCACAAAGUGCATT against Rcc1l, the z-score is 1.35 (inactive). As to GGAUUUAUUGACCUCUUAATT against Sp8, the z-score was 2.41 (active). With GGACCUAUCAACUGAGUUUTT against Hrc the figure was 1.06 (inactive); with GGUUAAGACCUUAAACAGATT against Prl4a1, 0.0572 (inactive). As for GGACUUACUGACAAGAAACTT against Pcdhgb8, the z-score was -0.52 (inactive). As to “GGCACUGGAAAUAAAACCCTT against S100a14”, the z-score is -0.766 (inactive). Consider GCUAGGAGCUAGGAAUCCGTT against Pdzd3, for which the z-score is -0.682 (inactive). With GGUGACUACUACAGGAAACTT against Hps1, the z-score is 2.3 (active). With GGCUACUGUAAGAUUUCUATT against Mgat4f the figure was 1.98 (inactive); with GGAUUUGUAAAUUACCUGGTT against Clec4d, 0.544 (inactive). For GGAAAAACGAUACUUGAUUTT against Gria3, the z-score was -0.751 (inactive).

In the case of CGGUUAACUGGAAAGUGCGTT against Tmem132e, the z-score is 2.99 (active).

As for CCACUAUUAAACUUCUCAATT against Pex3, the z-score was 0.32 (inactive). For the sequence GGCUUAUGACGAAUUAGUCTT against Ubn2, the z-score was 0.274 (inactive). Turning to GGUAAAACAGGUAUGUCGCTT against Ramac, the z-score was 0.48 (inactive). GGUCAUGACAGGAUACCCATT against Fam163b: the z-score was -1.99 (inactive). Regarding GGCUAAAGGAAACUCACCUTT against Duoxa2, the z-score is -3.33 (active). As to GGCACGUCUGGACAACAUCTT against Cd22, the z-score was -0.707 (inactive).

On to GGAGAGACUUGAGAUUGUCTT against Ptx3, for which the z-score is 0.245 (inactive).

For the sequence GACCAUCUCCUUUACGGGCTT against Olfr71, the z-score was 0.133 (inactive). In the case of CCUAUUGAGUCAUCCAUCGTT against Utp25, the z-score was -0.586 (inactive). With GGACAUAUAGCUGAUUUCUTT against Ctdsp2 the figure was 1.97 (inactive); with GCUCGUUUGUGUAUAAGGATT against 4930503L19Rik, 0.276 (inactive). As to CGUGGAAGACAUACAACCCTT against Tmem181a, the z-score was 3.03 (active).

With GCUCGUGGCAUGUCUCUAUTT against Doc2g, the z-score is 0.379 (inactive). On to GCACCUGGUGAAUUUUACCTT against Tmem106c, for which the z-score is -0.85 (inactive). CCUGAUUCCAAAUGUGUUUTT against Sgcb: the z-score is 0.158 (inactive). The result for GGAUUAUGGUCUCAUUGUCTT against Exd2 reads 0.0549 (inactive).

Take GGAAGAAAAAUAUGCUUUCTT against Pls3: the z-score was 2.7 (active). Consider GGAGCAAAUGAUCAAUAAATT against Serpina3b, for which the z-score is -0.364 (inactive).

On to GGUUAAAUAUGUAAACCACTT against Slco2b1, for which the z-score is 0.0949 (inactive).

In the case of GGGCUCUAGCUAAAAACGATT against Med10, the z-score is 1.23 (inactive).
